TRHR PAM = qHTS for Small Molecule Agonists and Allosteric Enhancers of Human TRH Receptor: Primary Screen for Enhancers; TRHR cells, fluo-8 calcium fluorescence, EC20 TRH enhancement; enhancement, % at 2 µM; hit rate 0.66% among 360,000; AID 493056, 2011; in the data active = enhancement above about 30%; also: 0% is about no effect
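TRHR-expressing cells loaded with fluo-8 calcium dye were read kinetically (ex 480/em 530) during compound addition, then stimulated with an EC20 of TRH (10 nM final). Enhancement of the Gq-mediated intracellular calcium response was scored.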
D1 antag = Antagonist of Human D 1 Dopamine Receptor: qHTS; D(1A) dopamine receptor (Homo sapiens), P21728; hit rate 3.2% among 360,000; HEK293 TREx D1 cells, calcium flux, dopamine EC80; active compounds read low; activity change, negative = inhibition, % at 10 µM; in the data active = activity change below about -30%; also: % is scaled to controls: 0 for no effect and ±100 for the full control effect
Target sequence (P21728 whole entry, looked up): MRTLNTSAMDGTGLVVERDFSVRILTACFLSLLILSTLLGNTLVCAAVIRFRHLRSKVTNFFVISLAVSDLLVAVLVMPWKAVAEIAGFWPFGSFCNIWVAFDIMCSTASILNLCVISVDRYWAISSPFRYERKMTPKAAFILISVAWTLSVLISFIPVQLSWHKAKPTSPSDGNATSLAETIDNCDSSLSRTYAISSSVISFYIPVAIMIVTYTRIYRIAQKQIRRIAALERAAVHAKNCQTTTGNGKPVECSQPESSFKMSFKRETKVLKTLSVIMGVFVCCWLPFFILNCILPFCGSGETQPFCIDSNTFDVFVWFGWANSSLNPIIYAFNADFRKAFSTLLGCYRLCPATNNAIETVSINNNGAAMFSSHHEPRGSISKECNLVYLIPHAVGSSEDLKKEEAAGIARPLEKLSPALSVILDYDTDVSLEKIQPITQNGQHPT
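Calcium flux readout: force-coupled, inducible Hek293 Trex D1 line, cells induced overnight at 30 C with tetracycline, dye-loaded 30–90 min at RT. Antagonism scored against EC80 dopamine challenge given 180 s after compound.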
D1 ag = Allosteric Agonists of the Human D1 Dopamine Receptor: qHTS | D(1A) dopamine receptor (Homo sapiens), P21728 | HEK293 T-REx D1 cells, calcium flux, agonist mode | activation, % at 2 µM | hit rate 1% among 360,000 | AID 504660, 2011; also: 0% is about no effect
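Tetracycline-induced HEK293 TREx D1 cells, force-coupled to calcium signalling, were dye-loaded with a no-wash calcium kit. Compound was pin-added after a 10 s baseline. Fluorescence was read kinetically at 1 cycle/s for 180 s, with calcium rises flagged as agonism.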
TRHR agonist = qHTS for Small Molecule Agonists and Allosteric Enhancers of Human TRH Receptor: Primary Screen for Agonists | Thyrotropin-releasing hormone receptor (Homo sapiens), P34981 | TRHR cells, calcium flux fluo-8, FDSS agonist mode | activation, % at 2 µM | hit rate 0.18% among 360,000 | AID 493084, 2011; also: 0% is about no effect
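Read-out: compound-evoked intracellular calcium rise in TRHR cells, fluo-8 dye, kinetic FDSS fluorescence at 1 s/cycle following a 10-cycle baseline. Cells cultured overnight before dye loading (30 min–1.5 h, RT).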
GRP78 ERSR act = qHTS for Inducers of the Endoplasmic Reticulum Stress Response (ERSR) in Human Glioma: qHTS; U87-MG GRP78 promoter luciferase reporter, 16 h; Potency, µM, without a hit: at the top dose activation, most hits filed as activators; hit rate 0.02% among 420,000; AID 602332, 2012; active = well fitted activation curve with a large enough effect; inconclusive = small, poorly fitted or top-dose-only effect; inactive = no such curve, though single readings can be large or run the other way; also: potency is read from the fitted curve at half-maximal effect; series mostly up to about 76 µM; % of control where 0% means no effect; nearly all actives have a fitted effect of over 35% in size
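ERSR induction read as luciferase luminescence (Bright-Glo, 10 min at room temperature) in stably transfected human U87-MG glioma cells exposed to compounds for 16 h, using GRP78 as sensor.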
D1 potentiator = Potentiators of Human D1 Dopamine Receptor: qHTS; HEK293 TREx D1 cells, calcium flux, dopamine EC20 potentiation; potentiation, % at 10 µM; hit rate 0.036% among 360,000; AID 504651, 2011; in the data active = potentiation above about 30%; also: 0% is about no effect
The depositor's hits bear a star; ! = not confirmed by another sample. Most compounds without a hit are left out; they make up all but 4% or so of the library. Rule as the data show it, unless noted: active = activation above about 30%; inactive = the rest.

`Fc1ccc(N2CCN(c3nc4ccccc4c4nc(-c5ccccc5)nn34)CC2)cc1` gave TRHR PAM 6, D1 antag 7, D1 ag 1, TRHR agonist 0, GRP78 ERSR act -1% and D1 potentiator 0.
Screening Cc1ccc(CN(Cc2ccco2)C(=O)c2oc3c(C)c(C)ccc3c2C)cc1 returned TRHR PAM 7, D1 antag -4, D1 ag 18, TRHR agonist 1, GRP78 ERSR act -1% and D1 potentiator 1.
For COc1ccccc1N1CCN(CC(O)COc2ccc(C)c(C)c2)CC1 (configuration not stated) the results were TRHR PAM 0, D1 antag -22, D1 ag 9, TRHR agonist -1, GRP78 ERSR act -2% and D1 potentiator -1.
Screening COc1ccc(NC(=O)CN(C)CC(=O)Nc2cccc(F)c2)cc1Cl returned TRHR PAM 0, D1 antag -11, D1 ag 6, TRHR agonist 0, GRP78 ERSR act 5% and D1 potentiator -7.
`O=C1Nc2ccccc2N(O)N1c1ccc(S(=O)(=O)Nc2ccccn2)cc1` gave TRHR PAM -4, D1 antag -50*, D1 ag 0, TRHR agonist 0, GRP78 ERSR act -4% and D1 potentiator -2.
CC(C)N(C(=O)/C=C/c1cccc([N+](=O)[O-])c1)C(C)C was read as TRHR PAM -2, D1 antag 2, D1 ag 2, TRHR agonist 1, GRP78 ERSR act 0% and D1 potentiator -2.
Screening O=C(O)C1C2CCC(O2)C1C(=O)NCc1ccc(Cl)cc1 (configuration not stated) returned TRHR PAM 0, D1 antag -37*, D1 ag 1, TRHR agonist 0, GRP78 ERSR act -2% and D1 potentiator -10.
Screening CN(C)CCCN(C(=O)c1ccc(C(=O)c2ccccc2)cc1)c1nc2cc3c(cc2s1)OCO3 returned TRHR PAM 1, D1 antag -7, D1 ag 62*, TRHR agonist 2, GRP78 ERSR act -8% and D1 potentiator 3.
For O=C(NCC(O)c1ccccc1)c1ccc(Cl)c(S(=O)(=O)N2CCCCC2)c1 (configuration not stated) the results were TRHR PAM -5, D1 antag -18, D1 ag 13, TRHR agonist 0, GRP78 ERSR act 3% and D1 potentiator -10.
For O=C(CSc1nc2ccccc2o1)N1c2ccccc2Sc2ccccc21 the results were TRHR PAM -6, D1 antag 8, D1 ag 6, TRHR agonist 0, GRP78 ERSR act -2% and D1 potentiator -1.
Screening O=S(=O)(c1cccs1)N1CCN(c2ccnc3cc(Cl)ccc23)CC1 returned TRHR PAM -8, D1 antag 11, D1 ag 5, TRHR agonist 0, GRP78 ERSR act -6% and D1 potentiator 1.
`Cc1ccccc1Nc1nc(N)nc(COC(=O)CCS(=O)(=O)c2ccccc2)n1` gave TRHR PAM 1, D1 antag 7, D1 ag 1, TRHR agonist -1, GRP78 ERSR act 4% and D1 potentiator 0.
For Cc1cccc2sc(N(CCN(C)C)C(=O)C3CCN(S(=O)(=O)c4cccs4)CC3)nc12 the results were TRHR PAM 5, D1 antag 24, D1 ag 39*, TRHR agonist 0, GRP78 ERSR act -3% and D1 potentiator -5.
CCOC(=O)C1CCN(S(=O)(=O)c2ccccc2)CC1 was read as TRHR PAM 0, D1 antag -10, D1 ag 3, TRHR agonist 0, GRP78 ERSR act 1% and D1 potentiator -6.
`COc1ccc(C)cc1NC(=O)Nc1ccc2c(c1)CCC2` gave TRHR PAM 0, D1 antag -44*, D1 ag 0, TRHR agonist 0, GRP78 ERSR act 3% and D1 potentiator -4.
For CN1CCN(C(=S)Nc2ccc([N+](=O)[O-])cc2)CC1 the results were TRHR PAM -2, D1 antag -33*, D1 ag 2, TRHR agonist -1, GRP78 ERSR act -2% and D1 potentiator 0.
For CC(=O)OCC1(C)CN(c2ccccc2)N(C(=O)c2ccc(C(C)(C)C)cc2)C1=O (configuration not stated) the results were TRHR PAM -4, D1 antag -64*, D1 ag 1, TRHR agonist 0, GRP78 ERSR act 3% and D1 potentiator -6.
Screening CN(C)S(=O)(=O)Oc1ccsc1C(=O)Nc1ccc(Cl)c(Cl)c1 returned TRHR PAM -2, D1 antag -55*, D1 ag 36*, TRHR agonist 0, GRP78 ERSR act -1% and D1 potentiator -7.
Cc1ccccc1OCC(=O)NNC(=O)CCc1ccccc1 was read as TRHR PAM 32*, D1 antag 6, D1 ag 1, TRHR agonist 0, GRP78 ERSR act -1% and D1 potentiator 1.
Cc1cccc(NC(=O)CN2CCN(C(=O)c3cncn3-c3ccc(F)cc3)CC2)c1C was read as TRHR PAM -7, D1 antag -5, D1 ag 0, TRHR agonist -1, GRP78 ERSR act -3% and D1 potentiator -4.
Screening C=CCN(c1ccccc1)S(=O)(=O)c1cccc(C(=O)NC2CCN(Cc3ccccc3)CC2)c1 returned TRHR PAM 12, D1 antag -37*, D1 ag 3, TRHR agonist 0, GRP78 ERSR act -6% and D1 potentiator 1.
Screening CC(Sc1ncn[nH]1)C(=O)NCc1ccccc1 (configuration not stated) returned TRHR PAM 1, D1 antag 6, D1 ag 2, TRHR agonist 0, GRP78 ERSR act -5% and D1 potentiator 0.
`CC1Cc2cc(S(=O)(=O)CCC(=O)N3CCN(c4ccccc4)CC3)ccc2N1C(=O)C1CC1` (configuration not stated) gave TRHR PAM -2, D1 antag -31*, D1 ag 7, TRHR agonist 0, GRP78 ERSR act 0% and D1 potentiator -11.
`Cc1cc(=O)oc2c(CN3CCCCC3)c(O)c(Cl)cc12` gave TRHR PAM 19, D1 antag -15, D1 ag -3, TRHR agonist -1, GRP78 ERSR act -2% and D1 potentiator -3.
For CCS(=O)(=O)NCCc1csc(-c2cccnc2)n1 the results were TRHR PAM -3, D1 antag -36*, D1 ag 0, TRHR agonist 1, GRP78 ERSR act 4% and D1 potentiator 4.

Screens: PubChem, National Center for Advancing Translational Sciences (NCATS)
